S1P3 antag – antagonists of human S1P3 receptor | Q99500 | CHO S1P3 NFAT-BLA reporter, FRET fluorescence, antagonist mode | inhibition, % at 4.98 µM | 170,000 compounds, 0.27% hits | AID 485;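 active means inhibition above the plate cutoff, the mean inhibition of test wells on that plate plus 3 SD, cut at about 28% in these data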;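 further: cells challenged with S1P at its EC80 of 0.8 µM; blue over green emission ratio from cleaved BLA substrate after 4 h stimulation; 0% = S1P-stimulated wells and 100% = unstimulated DMSO-only wells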
GALR2 agonist – agonists of human galanin receptor 2 (GALR2). O43603. GALR2-expressing cells, agonist activation read-out. activation, % (test concentration not listed). 140,000 compounds, 0.48% hits. AID 803; in the data active means activation above about 5%, passing the limit was not always enough;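 further: 0% = vehicle buffer wells and 100% = reference agonist at full effect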
S1P4 agonist – agonists of human S1P4 receptor. O95977. S1P4-expressing cell line, agonist reporter assay. activation, % at 4.98 µM. 220,000 compounds, 0.35% hits; in the data active means activation above about 11%;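 further: 0% = DMSO vehicle and 100% = reference agonist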
Target sequence (O95977 whole entry, looked up): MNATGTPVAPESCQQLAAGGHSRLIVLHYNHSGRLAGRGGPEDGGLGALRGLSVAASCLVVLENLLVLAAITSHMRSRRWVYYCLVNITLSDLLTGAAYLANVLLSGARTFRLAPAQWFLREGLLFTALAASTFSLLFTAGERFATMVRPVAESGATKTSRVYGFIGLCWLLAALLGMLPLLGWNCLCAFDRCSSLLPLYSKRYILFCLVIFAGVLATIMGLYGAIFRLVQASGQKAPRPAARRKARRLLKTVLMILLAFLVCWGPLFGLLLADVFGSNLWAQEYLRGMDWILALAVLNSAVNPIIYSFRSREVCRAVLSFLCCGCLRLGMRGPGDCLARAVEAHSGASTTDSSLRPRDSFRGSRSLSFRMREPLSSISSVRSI
GALR2 blocker – antagonists of human galanin receptor 2 (GALR2). GALR2-expressing cells, antagonist mode. inhibition, % at 4 µM. 140,000 compounds, 0.39% hits. AID 828; in the data active means inhibition above about 27%;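 further: cells stimulated with galanin 1-16 at roughly its EC80; 0% = agonist challenge control and 100% = basal control without agonist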
S1P4 antagonist – human S1P4 receptor antagonism | 220,000 compounds, 0.26% hits | AID 1510 | S1P4-expressing cells, antagonist mode, reporter read-out | inhibition, % at 4.98 µM | O95977; in the data active means inhibition above about 29%;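 further: 0% = wells stimulated with agonist and 100% = vehicle wells without agonist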
Active calls of the source: *; . = not tested or not shown. The list is not random: actives were taken first. Their share in the collection is about 1.3%.

SMILES	S1P3 antag	GALR2 agonist	S1P4 agonist	GALR2 blocker	S1P4 antagonist
COc1ccc2[nH]c(=O)c3c(c2c1)OC(C)(C)C=C3	67*	-2	5	2	0
O=C(CSc1nnc(NC(=O)Cc2ccc(F)cc2)s1)NCc1ccco1	-16	.	0	.	4
N#Cc1ccc(-c2cccnc2)nc1SCC(=O)Nc1sc2c(c1C#N)CCC2	.	6.9*	1	9	-18
CCn1ncc(/C=C/C(=O)C2CC2)c1C	2	-1	1	-3	-14
CCOC(=S)SCC(=O)Nc1nc(-c2ccccc2)cs1	-13	-1	-2	3	20
COc1ccccc1CNC(=O)c1c(N)n(CCCN2CCOCC2)c2nc3ccccc3nc12	.	28*	8	-16	-3
COCCOC(=O)c1c(NC(=O)CN2CCc3ccccc32)sc(C(N)=O)c1C	2	.	-1	.	1
CCOC(=O)c1sc(NC(=O)CN(CC(C)C)CC(C)C)c(C(=O)OCC)c1C	.	-3	1	-3	-3
CN(Cc1cccnc1)C(=O)CNC(=O)c1ccc(Cl)cc1Cl	-5	.	1	.	-8
Cc1cc(=O)[nH]c(N/N=C/c2sccc2C)n1	7	-2	-1	-1	-10
COc1cc(Cn2c(N)c(C#N)c3nc4ccccc4nc32)cc(OC)c1	-36	13*	4	-6	-12
COc1ccc(-n2c(NC(=O)c3ccc(Br)o3)c(C#N)c3nc4ccccc4nc32)cc1	.	5.4*	3	-1	-21
C#CCOc1c(Br)cc(/C=N\NC(=O)CN2CCOCC2)cc1OCC	.	-3	1	-21	-17
CCC(CC)NC(=O)Nc1ccccc1C(F)(F)F	7	.	1	.	8
Cc1cccc2c1NC(=O)C2(c1ccc(O)cc1)c1ccc(O)cc1	.	-5	-5	17	98*
c1csc(CCNc2ncnc3sc4c(c23)CCC4)c1	94*	.	.	.	.
CCOC(=O)C1CCN(C(=O)c2ccco2)CC1	69*	0	1	3	-9
CCC(=O)N(CCC1(c2ccccc2OC)CCOC(C(C)C)C1)Cc1ccco1 (stereo not drawn)	0	.	0	.	0
COc1ccc(C(C)=O)cc1CSc1nc2ccccc2c(=O)n1-c1ccccc1	-21	5.0*	0	-13	-13
Cc1cc([N+](=O)[O-])nn1CC(=O)NCc1nc2ccccc2[nH]1	-8	.	1	.	5
Cc1[nH]c2ccccc2c1CCN(Cc1cccs1)C(=S)Nc1ccccc1	4	.	-2	.	-4
Cc1ccc2nc(COc3ccc(Cl)cc3)cc(=O)n2c1	-10	.	-1	.	-4
CCOCCCn1c(=NC(C)=O)c(C(=O)OCC)cc2c(=O)n3ccccc3nc21	-29	7.8*	8	0	3
CCOc1ccc2nc(NC(=O)Nc3ccccc3)sc2c1	.	0	0	-3	1
CN(C)CCNc1oc(/C=C/c2ccccc2)nc1C#N	-5	1	1	-14	-9
SMILES	S1P3 antag	GALR2 agonist	S1P4 agonist	GALR2 blocker	S1P4 antagonist
COc1ccc(NC(=O)Cc2ccc(Cl)c(Cl)c2)cn1	2	.	2	.	-14
CCCCOCCCNC(=O)N[C@H](C(=O)OC)C(C)CC (stereo partly drawn)	-1	.	1	.	-1
O=C(c1ccc(N2C(=O)C3CC=C(Cl)CC3C2=O)cc1)N1CCCCC1 (stereo not drawn)	.	-1	-1	-4	-6
N=c1oc2cc(O)ccc2cc1C(=O)Nc1ccccn1	-72	.	74*	.	-52
Nc1c(C(=O)NCCN2CCOCC2)c2nc3ccccc3nc2n1CCc1ccccc1F	-26	5.3*	3	-19	21
COc1ccccc1-c1nnc2sc(-c3ccc(N(C)C)cc3)nn12	44	3	2	29*	-11
COC(=O)c1cc2sc(Cl)cc2n1CC(=O)Nc1cccc(SC)c1	59*	-1	-1	1	-1
CSc1nnc(-c2cc3c(s2)-c2ccccc2CC3)o1	.	0	-1	-4	-17
CCCOC(=O)c1ccc(Cl)c(NC(=O)c2cccnc2)c1	-2	.	0	.	-17
CCN(CC)c1ccc(-c2nn3c(-c4n[nH]c5c4CCC5)nnc3s2)cc1	21	6.3*	4	4	2
O=[N+]([O-])c1ccc(O)c(/C=N/Nc2ccccn2)c1	-6	6.2*	-1	20	1
COc1ccc(C(=O)Nc2nc(-c3ccc([N+](=O)[O-])cc3)c(-c3ccc(OC)cc3)s2)cc1	1	-1	0	2	-15
Cc1cc(N/N=C2\CC(C)CC(C)(C)C2)nc2ccccc12 (stereo not drawn)	-17	.	2	.	-8
COc1ccc(OCC(O)Cn2c(=N)n(Cc3ccccc3)c3ccccc32)cc1 (stereo not drawn)	4	-2	-3	29*	19
COCCN=c1scc(-c2cccs2)n1/N=C/c1ccc(O)c(O)c1O	-9	-1	13*	9	-16
CC(=O)NC1=NN(C(C)=O)C(C)(CCS(=O)(=O)c2ccc(Br)cc2)S1 (stereo not drawn)	-24	6.9*	0	-1	-10
COc1cccc(/C=N/N2C(=O)C3C4c5ccccc5C(c5ccccc54)C3C2=O)c1OC (stereo not drawn)	.	-2	13*	-5	7
CCOC(=O)Nc1ccc2c(c1)N(C(=O)CCN1CCOCC1)c1ccccc1S2=O (stereo not drawn)	22	-2	-1	41*	20
CCOC(=O)CNC(=O)CSc1nccn1Cc1ccco1	-6	.	1	.	3
COc1ccc(C(=O)Nn2c(SCc3ccc([N+](=O)[O-])cc3)nc3ccccc3c2=O)cc1	.	-3	1	14	-13
CCCCOc1ccc(C(=O)N/C(=C/C=C/c2ccccc2)C(=O)NCCO)cc1	-10	-1	0	6	-7
Fc1ccccc1N1CC(c2ccccc2)C(c2cccs2)=N1 (stereo not drawn)	.	46*	4	-7	1
COC(=O)c1c(NC(=O)c2ccco2)sc2c1C(C(=O)OC)CC2 (stereo not drawn)	54*	1	1	-19	-15
CN(C)c1ccc(/C=C/c2ccc3c4ccccc4ccc3[n+]2-c2ccccc2)cc1	55*	.	-3	.	11
COc1ccc(NC(=O)/C(Cl)=C(/Cl)S(=O)Cc2ccccc2Cl)cn1 (stereo not drawn)	47*	.	-6	.	102*
SMILES	S1P3 antag	GALR2 agonist	S1P4 agonist	GALR2 blocker	S1P4 antagonist
CCN1C=C(C(=O)OC)C(c2cccc(C)c2)C(C(=O)OC)=C1	.	14*	5	6	7
COc1cc(S(=O)(=O)NCc2ccccn2)c(OC)cc1Cl	.	-1	-2	-18	-3
CC(=O)C1=C(C)Nc2ncnn2C1c1ccc(Cl)cc1 (stereo not drawn)	81*	-3	5	10	-5
COc1ccc(OC)c(NC(=O)CN(c2ccc(C)cc2)S(=O)(=O)c2c(C)noc2C)c1	-2	6.9*	0	-10	14
Cc1ccc(-c2csc3ncnc(SCC(=O)Nc4nnc(C)s4)c23)cc1	.	-2	0	-2	4
COc1ccc(C2C=C(c3ccccc3)Nc3nc(CCCO)nn32)cc1 (stereo not drawn)	31	0	-2	20	16
